Data on 39 compounds can be found in PubChem BioAssay.

The structures appear in SMILES notation.

The first test deals with Tumor necrosis factor receptor superfamily member 10B (Homo sapiens) (UniProt O14763). The experiment in a line: caspase-8 TRAIL sensitization, hit retest, confirmation, cell-based, NB7+caspase-8, with/without TRAIL, luminescence panel (AID 651596). The conditions noted are these: NB7 neuroblastoma + caspase-8, TRAIL sensitization, luminescence viability, with TRAIL, mean of runs, at 10 µM, stronger effect = higher value.
Chain of Tumor necrosis factor receptor superfamily member 10B (Homo sapiens) (O14763 whole entry, looked up): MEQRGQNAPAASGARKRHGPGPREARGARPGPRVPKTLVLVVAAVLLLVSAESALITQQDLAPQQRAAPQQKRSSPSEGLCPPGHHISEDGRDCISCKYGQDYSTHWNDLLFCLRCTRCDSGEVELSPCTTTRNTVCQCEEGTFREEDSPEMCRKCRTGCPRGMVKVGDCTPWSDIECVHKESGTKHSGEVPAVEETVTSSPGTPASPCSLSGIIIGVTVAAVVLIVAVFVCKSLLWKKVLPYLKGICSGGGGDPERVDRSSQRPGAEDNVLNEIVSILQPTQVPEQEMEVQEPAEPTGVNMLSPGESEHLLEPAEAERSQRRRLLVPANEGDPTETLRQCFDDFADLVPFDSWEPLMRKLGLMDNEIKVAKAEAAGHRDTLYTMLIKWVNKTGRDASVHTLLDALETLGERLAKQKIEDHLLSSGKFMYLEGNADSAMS
Take `CC(=O)c1c(C)[nH]c(C(=O)Nc2ccc(C)cn2)c1C`: the activity was 75.9%.
With `O=C(/C=C/Nc1ccccc1F)c1ccc(Br)cc1`, the activity worked out at 62.2%.
Same read-out and setting: next, `O=C(CCl)Nc1c(C(=O)Nc2ccc3c(c2)OCCO3)oc2ccccc12`: 93.3%; `O=c1cc(C(Cl)(Cl)Cl)oc2c1ccc1ccccc12`: 62.7%; `O=C(Cn1ncc(Cl)c(Cl)c1=O)NC1CCCCC1`: 98%.
Regarding `Cc1ccc(Nc2nc(NCc3ccco3)c3ccccc3n2)cc1`, the activity stood at 41.2%.
Same read-out and setting: in the case of `CC(C)c1onc(C(=O)N2CCN(C(c3ccccc3)c3ccccc3)CC2)c1[N+](=O)[O-]` it was 98.1%; in that of `CCCc1ccc(C(=O)NC(=O)c2ccccc2O)cc1`, 78.6%.
Same read-out and setting: next, `COc1cccc2oc3cc(C#CC4(O)CCCCC4)ccc3c(=O)c12`: 71.2%; `CCN1CCN(Cc2ccc(NC(=O)c3cc(NC(=O)C(=O)c4c[nH]c5ccccc45)cc(OC)c3)cc2C(F)(F)F)CC1`: 82.2%.
The same measure, in the same setting: next, `Cc1ccc(-n2cc(C(=O)c3ccccc3O)cn2)cc1`: 52%; `CNC(=S)N1N=C(c2ccccc2)CC1c1ccc(Br)cc1` (stereo not drawn): -12.4%; `O=C(CCl)N1c2ccccc2SCC1c1ccccc1` (stereo not drawn): 99.4%.
Consider `CN(C)CCNC(=O)c1cc2c(s1)-c1ccc(Cl)cc1SC2`, for which the activity came to 99%.
Still for that read-out and setting: next, `O=C(CSC(=S)N1CCCCC1)c1ccccc1`: 50.8%.
In the case of `O=C1CC(c2ccc3c(c2)OCCO3)Oc2ccc([N+](=O)[O-])cc21` (stereo not drawn), the activity stood at 56.3%.
For the compound `O=C(/C=C/c1ccco1)Nc1ccccc1C(=O)O`, the activity came out at 45.1%.
In the case of `Nc1c(-c2ccccc2)cnc2c(-c3ccccc3)cnn12`, the activity came out at 73.7%.
Same read-out and setting: next, `COc1ccc(C(=O)Nc2ccc3c(c2)OCCO3)cc1`: 77.6%; `COc1ccc(-c2cc3nc(C)cc(N)n3n2)cc1`: 90.2%; `Cc1nnc(NC(=O)c2nc(S(=O)(=O)Cc3ccccc3)ncc2Cl)s1`: 94.5%.
As for `C=CCn1c2ccccc2c(=O)c2cc(C#CC3(O)CCCCC3)ccc21`, the activity turned out to be 83.7%.
For `Cn1c(=N)n(CC(=O)c2ccc(F)cc2)c2ccccc21`, the activity is 75.8%.
Regarding `O=C(N/N=C/c1cccs1)c1ccc2c(c1)OCO2`, the activity came to 71.7%.
Turning to `CC(C)c1ccc(NC(=O)Nc2nc(C(N)COCc3ccccc3)cs2)cc1` (stereo not drawn), the activity turned out to be 47.9%.
On the same count and under the same terms, next, `O=C(CCN1C(=O)NC2(CCCC2)C1=O)Nc1ccc(-c2nc3ccccc3s2)cc1`: 52.2%; `CCOc1ccc(-c2cc(C(=O)N/N=C(\C)c3cccnc3)c3ccccc3n2)cc1`: 74%; `O=C(Nc1ccc(N2CCOCC2)cc1)c1csc(COCCO)n1`: 54.5%.
The same measure, in the same setting: in the case of `COc1cccc(C(=O)Nc2ccc(NC(=O)C(C)(C)C)cn2)c1` it was 79.7%; in that of `Cc1csc(C(C#N)C(=O)c2cc3ccccc3o2)n1` (stereo not drawn), 57.3%; in that of `CCC[C@H](CN[C@@H](CNC)[C@H](C)CC)NCCc1cc(C(F)(F)F)cc(C(F)(F)F)c1`, 65.7%.
`CN(C)c1ccc(-c2nc3ccccc3n2C)cc1`: the activity was 92.3%.
In the case of `C=C(C)c1cc2c(ccc3ccc(=O)oc32)o1`, the activity was 92.6%.
On to `O=C(/C=C/c1ccccc1)Nc1ccc2c(c1)C(=O)NC2=O`, for which the activity came out at 14.6%.
In the case of `Cc1ccc(-c2nc3cc(N)ccc3o2)cc1`, the activity was determined as 69.2%.
Same read-out and setting: next, `O=C(c1ccncc1)N1CCN(c2cc(-c3ccccc3)nc3cc(-c4cccc(Cl)c4)nn23)CC1`: -0.725%.
Same read-out and setting: in the case of `O=C1CCC(=O)N1c1ccc(-c2nc3ccccc3s2)cc1` it was 76.8%; in that of `N#CC1=C(N)N2C(=C(C#N)C1c1cccc(Br)c1)Nc1ccccc12` (stereo not drawn), 55.6%.
Still for that read-out and setting: in the case of `O=c1cc(-c2c(F)c(F)c(F)c(F)c2F)oc2ccccc12` it was 98.1%.

Tested on in a further test: not listed separately
Described as above. The conditions noted are these: NB7 neuroblastoma + caspase-8, without TRAIL, luminescence viability, without TRAIL, mean of runs, at 10 µM.
For the compound `CC(=O)c1c(C)[nH]c(C(=O)Nc2ccc(C)cn2)c1C`, the activity amounted to 77.6%.
As for `O=C(/C=C/Nc1ccccc1F)c1ccc(Br)cc1`, the activity was found to be 59.5%.
For `O=C(CCl)Nc1c(C(=O)Nc2ccc3c(c2)OCCO3)oc2ccccc12`, the activity came out at 90.3%.
On to `O=c1cc(C(Cl)(Cl)Cl)oc2c1ccc1ccccc12`, for which the activity turned out to be 65.3%.
Same read-out and setting: in the case of `O=C(Cn1ncc(Cl)c(Cl)c1=O)NC1CCCCC1` it was 98.5%; in that of `Cc1ccc(Nc2nc(NCc3ccco3)c3ccccc3n2)cc1`, 45.6%; in that of `CC(C)c1onc(C(=O)N2CCN(C(c3ccccc3)c3ccccc3)CC2)c1[N+](=O)[O-]`, 93.9%.
On the same count and under the same terms, next, `CCCc1ccc(C(=O)NC(=O)c2ccccc2O)cc1`: 75.5%; `COc1cccc2oc3cc(C#CC4(O)CCCCC4)ccc3c(=O)c12`: 68.8%.
As to `CCN1CCN(Cc2ccc(NC(=O)c3cc(NC(=O)C(=O)c4c[nH]c5ccccc45)cc(OC)c3)cc2C(F)(F)F)CC1`, the activity is 77.7%.
On to `Cc1ccc(-n2cc(C(=O)c3ccccc3O)cn2)cc1`, for which the activity is 38.6%.
For the compound `CNC(=S)N1N=C(c2ccccc2)CC1c1ccc(Br)cc1` (stereo not drawn), the activity was -42.7%.
Same read-out and setting: next, `O=C(CCl)N1c2ccccc2SCC1c1ccccc1` (stereo not drawn): 98.9%.
Still for that read-out and setting: next, `CN(C)CCNC(=O)c1cc2c(s1)-c1ccc(Cl)cc1SC2`: 99.5%.
In the case of `O=C(CSC(=S)N1CCCCC1)c1ccccc1`, the activity was determined as 35.2%.
Regarding `O=C1CC(c2ccc3c(c2)OCCO3)Oc2ccc([N+](=O)[O-])cc21` (stereo not drawn), the activity amounted to 55.9%.
On to `O=C(/C=C/c1ccco1)Nc1ccccc1C(=O)O`, for which the activity worked out at 42.1%.
Still for that read-out and setting: next, `Nc1c(-c2ccccc2)cnc2c(-c3ccccc3)cnn12`: 77.2%; `COc1ccc(C(=O)Nc2ccc3c(c2)OCCO3)cc1`: 70%.
Turning to `COc1ccc(-c2cc3nc(C)cc(N)n3n2)cc1`, the activity was 86.5%.
On the same count and under the same terms, in the case of `Cc1nnc(NC(=O)c2nc(S(=O)(=O)Cc3ccccc3)ncc2Cl)s1` it was 84.9%.
The same measure, in the same setting: in the case of `C=CCn1c2ccccc2c(=O)c2cc(C#CC3(O)CCCCC3)ccc21` it was 79.7%.
On the same count and under the same terms, next, `Cn1c(=N)n(CC(=O)c2ccc(F)cc2)c2ccccc21`: 67.5%; `O=C(N/N=C/c1cccs1)c1ccc2c(c1)OCO2`: 66%; `CC(C)c1ccc(NC(=O)Nc2nc(C(N)COCc3ccccc3)cs2)cc1` (stereo not drawn): 80.4%.
Consider `O=C(CCN1C(=O)NC2(CCCC2)C1=O)Nc1ccc(-c2nc3ccccc3s2)cc1`, for which the activity came to 44.5%.
Still for that read-out and setting: next, `CCOc1ccc(-c2cc(C(=O)N/N=C(\C)c3cccnc3)c3ccccc3n2)cc1`: 69.6%; `O=C(Nc1ccc(N2CCOCC2)cc1)c1csc(COCCO)n1`: 59.1%.
Still for that read-out and setting: in the case of `COc1cccc(C(=O)Nc2ccc(NC(=O)C(C)(C)C)cn2)c1` it was 83%; in that of `Cc1csc(C(C#N)C(=O)c2cc3ccccc3o2)n1` (stereo not drawn), 61.2%; in that of `CCC[C@H](CN[C@@H](CNC)[C@H](C)CC)NCCc1cc(C(F)(F)F)cc(C(F)(F)F)c1`, 96.1%.
For `CN(C)c1ccc(-c2nc3ccccc3n2C)cc1`, the activity is 89.8%.
In the case of `C=C(C)c1cc2c(ccc3ccc(=O)oc32)o1`, the activity worked out at 91%.
With `O=C(/C=C/c1ccccc1)Nc1ccc2c(c1)C(=O)NC2=O`, the activity was 19.9%.
Consider `Cc1ccc(-c2nc3cc(N)ccc3o2)cc1`, for which the activity is 60%.
Same read-out and setting: next, `O=C(c1ccncc1)N1CCN(c2cc(-c3ccccc3)nc3cc(-c4cccc(Cl)c4)nn23)CC1`: -15.8%; `O=C1CCC(=O)N1c1ccc(-c2nc3ccccc3s2)cc1`: 41%; `N#CC1=C(N)N2C(=C(C#N)C1c1cccc(Br)c1)Nc1ccccc12` (stereo not drawn): 61.6%.
`O=c1cc(-c2c(F)c(F)c(F)c(F)c2F)oc2ccccc12`: the activity was found to be 92.1%.
